In publication PMC12136788:
The full ranking holds about 24,000 sequences; the median of “enrichment r” is about 0.99, and the highest 2% start at about 3.7. The sample holds the highest values, similar sequences and a random draw of the others, so the mix is not that of the screen.

B1: chr5:64741823:64741824:+_ENSMUSG00000029174_ENSMUST00000119756|mus_mus|motif|central (ssRNA)
RNA: GGGAGUUCUACAGUCCGACGAUCAAUAAAUAUGUCAGACCCCACAGCUACAGGUCCCACACUAGCAAUAACAGGGAAUCGGAAAACUGUGAUUUCCUUAUGAAACAUUUACCUGUGACUUGAAAGGGUAAGCAAAAACCAUACCAACAGAGGAUUGAGCAUCA
B2: chr16:94664741:94664742:+_ENSMUSG00000040785_ENSMUST00000117648|mus_hu|mus_mus_mus_hu_False|1_98 (ssRNA)
RNA: GGGAGUUCUACAGUCCGACGAUCUGGUACUGAUCUUUGCAUUGGAUAUUCAGGAGAAAGGCUGGCCAAGGGUGUAUAUAUGCUGGUGUACUGGGGCAAACCUGGUAACACGUUUAUGUAUGCUGGCGGUGUCUGGGUGCCAAACAACAGAGGAUUGAGCAUCA
B3: chr1:44133529:44133530:+_ENSG00000066135_ENST00000372396|hu_mus|FALSE|FALSE (ssRNA)
RNA: GGGAGUUCUACAGUCCGACGAUCGAACUCGGCUGCUUCCGGUGUGGGCAGAGUGUGGUCAAUAACCAUGCUGUCCUUCCCAGCUUUCCAAAGUUUGUAGCGUUCCGGCUGGAACCUCCUCACGAACACGUCCAUGGAGAUCUUCAACAGAGGAUUGAGCAUCA
B4: chr10:75008345:75008346:-_ENSG00000213551_ENST00000372950|hu_hu|motif|central (ssRNA)
RNA: GGGAGUUCUACAGUCCGACGAUCCUAUAUCUUAGUCACACACCAGAGUUAAGCCAUCUGUCUUUGCUCAUUUUUCCCUCGGUGGACAACAUAAUAUGUUGGGAAGGGCUUUCCAGGAGGGCAUAACCGGGAGAUGAAUCUUACCAACAGAGGAUUGAGCAUCA
B5: chr1:225611761:225611762:-_ENSG00000143815_ENST00000272163|hu_mus|hu_hu_hu_mus_True|8_88 (ssRNA)
RNA: GGGAGUUCUACAGUCCGACGAUCCCAGGCCAUCGGCCUCUGACCACUUCACCAUCGACAAACUUCCUACUUGGCAUUUUCUAAAAUUAGUCUGGCCGCGCUCCGGCGGGAACUCCAGCCACUCCAGGGAGAAUAGUAGCAGCCCAACAGAGGAUUGAGCAUCA
B6: chr2:179515052:179515053:+_ENSMUSG00000000305_ENSMUST00000000314|mus_hu|FALSE|FALSE (ssRNA)
RNA: GGGAGUUCUACAGUCCGACGAUCGCUGUCCCAUGCAGUCACCGUGAACGCCACCUGCUCGGAGGGGACCUGCAGCUCCCGGGUGGCGAAGACUGUCCCAUCUGCCCCAACUUUGAAGUCCAUGCUGUUGGUCUCAUAUUGUGUCAACAGAGGAUUGAGCAUCA
B7: chr11:31834330:31834331:+_ENSMUSG00000020300_ENSMUST00000109412|mus_mus|FALSE|FALSE (ssRNA)
RNA: GGGAGUUCUACAGUCCGACGAUCAUAAAGUUCAGAGUAAUAGAUAAUCAUUGUUUAUGCCCUGUAAAGAAGUGGAACCAAAUCAUCUGUAAACACGCUUGUCACACAAUCACAAGUAAAUAUUAGCAGAAUAACAAUUUCUUACAACAGAGGAUUGAGCAUCA
B8: chr19:15271055:15271056:-_ENSG00000074181_ENST00000263388|hu_mus|FALSE|FALSE (ssRNA)
RNA: GGGAGUUCUACAGUCCGACGAUCAUAUAUAUUUUGUAAAAAAUAAUAAUAAUAAUAAGUUUGUUUAAAUGAAUUUGUCUCUAUACAAAAUGUAAAAAAGAAAAAAAUAAUAACUCACUCUUGUCAGAGUGUGAGACAAUGAGACAACAGAGGAUUGAGCAUCA
B9: 13037762_13037882_4555_3pUTR_ENSMUSG00000029571_ENSMUST00000031556|mouse|control|control (ssRNA)
RNA: GGGAGUUCUACAGUCCGACGAUCUAAAAGGUACUCCUAUUUUAAAAACAUAUGAAUGAAACUAUCUUCUAAAAUAAGACGCAAUGUGUUAACAACCAGUUGAUUUAAGCACUUUAAAAGGCAGAAUGGAAAAGUCGGCACACCCAACAGAGGAUUGAGCAUCA
B10: chr3:169711627:169711628:+_ENSG00000008952_ENST00000337002|hu_hu|motif|central (ssRNA)
RNA: GGGAGUUCUACAGUCCGACGAUCUAAAAACAUACCCUUACAUGGUCUUAAUUUUAUGAAUUUAAGUGUUGAGAAAUAUCGGAAUAAUAAGUAACAAUUAAAAUAAAAUGUUUUAUUUGUAAAUUAUGUACAGAAUACACUUUACAACAGAGGAUUGAGCAUCA
B11: chr4:95690885:95690886:+_ENSMUSG00000028572_ENSMUST00000156910|mus_mus|mus_mus_mus_hu_False|8_78 (ssRNA)
RNA: GGGAGUUCUACAGUCCGACGAUCUUUAGAAAAUGUUAAAUACCAUGCUAAAAUAUUGUAAUUUUAAUAUUUUAUUUUACCAGAAGUCACAGGCAAGCAGACACUACAAGAAUAUAUGAAAAUGAAACAACAGUGUAUAACUGUCAACAGAGGAUUGAGCAUCA
B12: chr7:7676484:7676485:-_ENSG00000106399_ENST00000223129|hu_mus|FALSE|FALSE (ssRNA)
RNA: GGGAGUUCUACAGUCCGACGAUCAAGUAUCACUUUUAAAAAAAGUUUAUAAAAAGGCUUAGUUGUAAACUGUCAUAAUAGAUUUACAAAAAAAUAUAUAUAUAUAAAAGAACAAAUUAAAUAUUAGAAAUUAUAGGAGUCGCUCAACAGAGGAUUGAGCAUCA
B13: chr11:99246628:99246629:-_ENSMUSG00000019761_ENSMUST00000103131|mus_mus|FALSE|FALSE (ssRNA)
RNA: GGGAGUUCUACAGUCCGACGAUCAUAGUUUGCAUCAGUAAGAAAGUUUAUUGAAAUUUAUUAGUAAAUGAGAAAUUAAUAAGUAAGUGAGAAAGUUUUCUUCUUUUUUCUCCACAAAAGAACACUUUCUGAUAGAUGAAAAGACAACAGAGGAUUGAGCAUCA
B14: chr6:13577978:13577979:-_ENSMUSG00000042742_ENSMUST00000045235|mus_hu|FALSE|FALSE (ssRNA)
RNA: GGGAGUUCUACAGUCCGACGAUCAAAAAGAAUUAUCACCAAUUACAAAAAGUUCAGUAAAUAUUGGAUCAUCAGACAAAAAAGGAACAUAAAAUGACUUUCUGUAACAUCACAAUUUUAGUUAGAAAAAAGAAAAAGAUAAGUCAACAGAGGAUUGAGCAUCA
B15: chr1:90180492:90180493:+_ENSG00000171488_ENST00000370454|hu_hu|motif|central (ssRNA)
RNA: GGGAGUUCUACAGUCCGACGAUCUUUCAUUUGCUCCCGGACGUCAGAAGGCAGAGUUUCAAACAGAGCAUCUUCGGCAACGGAACCAGCUCGCUUCAGAGCCCGACAGUCACCCAGUUCAGGAGGGAGGAUUUCAAAGUGAUUCAACAGAGGAUUGAGCAUCA
B16: chr1:39494447:39494448:+_ENSG00000168653_ENST00000372967|hu_mus|hu_hu_hu_mus_False|38_58 (ssRNA)
RNA: GGGAGUUCUACAGUCCGACGAUCGCACCGAGCGGCGUUCUUAUAGGGCUGUUCUGCGCUUAGGAACAUAAAGUGCCGAUCUAUGUUGAUGCCCAGCCUUUUCUGGAUGUCAAGGAAAGGCAUGGCUCUGCAGUGCCCUUGUCACAACAGAGGAUUGAGCAUCA
B17: 131003253_131003911_1761_CDS_ENSMUSG00000068267_ENSMUST00000089510|mouse|control|control (ssRNA)
RNA: GGGAGUUCUACAGUCCGACGAUCCAAGGGCCAAAGACUGGGCCAGAGAAAGGGAUCUGGGGAGGUGGAAAGCAGGCAGAGGCAGGCUCGGUUCUUCCUAGUCACGUGGACCAGAUCGUGUUCCAAAUGAAGGAUGUGACUCUGCAACAGAGGAUUGAGCAUCA
B18: chr7:7679991:7679992:-_ENSG00000106399_ENST00000396682|hu_hu|hu_hu_hu_mus_False|48_58 (ssRNA)
RNA: GGGAGUUCUACAGUCCGACGAUCUGGGAUGAAUCUUUUCCAGCUUCCCCACGAAGCACACGGGCCGGUCGAUAUACUGAGCUAGCAUGCCGGCGUUGACGCGCGCUUUGGGGAGCUGCAUUAUGUCCUCCAUGAUUCUGCCGCCAACAGAGGAUUGAGCAUCA
B19: chr7:75932113:75932114:+_ENSG00000106211_ENST00000248553|hu_hu|hu_hu_hu_mus_False|38_78 (ssRNA)
RNA: GGGAGUUCUACAGUCCGACGAUCCUGCGACCACUCAUCGGGCAACCGGGGCACCCCGAAGGCCUGGUCGAAGAGGCGGCUGUGUGCAGGGUACCAGCGGAAGGGGUGUUCCCAGCUCGGGCUCCGCAGCAGCGAGAAGGGCACCAACAGAGGAUUGAGCAUCA
B20: chr12:3264740:3264741:-_ENSMUSG00000020671_ENSMUST00000021001|mus_mus|FALSE|FALSE (ssRNA)
RNA: GGGAGUUCUACAGUCCGACGAUCCCAUAUCUGUAGCUUGAUCUUCUUUCCUUGUAGUUCCACUGUUUUGAUCUUAAAGUCUAUUCCUAUGGUGGAAAUAAAGGUGGUAUUGAAGGCAUCGUCCGAAAAACGAAAAAGGACGCACAACAGAGGAUUGAGCAUCA
B21: chr7:92085846:92085847:+_ENSG00000157259_ENST00000287957|hu_mus|FALSE|FALSE (ssRNA)
RNA: GGGAGUUCUACAGUCCGACGAUCGUUAAAACUGAGGCUUUAUACCUGCGAAGUAAGUAUGUCCCAGGUUUGGUUUUGUAACUACAAGUGGUUGGCAACUGUUUCCUUAAUAGUUAUCGCAGGAGUAGGUCCAACGUGAGUCCACAACAGAGGAUUGAGCAUCA
B22: chr21:34877999:34878000:-_ENSG00000159131_ENST00000381815|hu_hu|motif|central (ssRNA)
RNA: GGGAGUUCUACAGUCCGACGAUCGUCAAUUGCACUGUCAAAUUCUACACGAUUUUUAUACAGUUUAUGAUUAAUUACUCGGGUGGGAAUACCAGCUCUUUCCGCUUUAUCUAACCCAGCUACUGCGGCUUUGUUGGAGAUAACCAACAGAGGAUUGAGCAUCA

molecular target: T1, UNK ZnF1-3 (human, UniProt Q9C0B0 31-174); experiment: nsRBNS (natural sequence RNA bind-n-seq); RBNS binding buffer (assumed for nsRBNS): 25 mM Tris pH 7.5, 150 mM KCl, 3 mM MgCl2, 0.01% Triton X-100, 500 ug/ml BSA, 20 U/ml SUPERase-In, 4 C; UNK is unkempt and MSI1 is Musashi-1; names of the RNAs are library labels; protein concentration not given here; high values mean tight binding
T1 sequence: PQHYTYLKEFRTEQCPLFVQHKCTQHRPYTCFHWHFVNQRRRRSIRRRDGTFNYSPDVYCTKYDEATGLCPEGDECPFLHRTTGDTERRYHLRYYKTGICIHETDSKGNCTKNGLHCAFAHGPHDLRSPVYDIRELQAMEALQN

Row | Binder | binding signal [enrichment R]
1 | B1 | 1.44
2 | B2 | 0.999
3 | B3 | 0.602
4 | B4 | 1.77
5 | B5 | 1.19
6 | B6 | 0.755
7 | B7 | 0.945
8 | B8 | 4.58
9 | B9 | 1.37
10 | B10 | 5.94
11 | B11 | 1.97
12 | B12 | 21.9
13 | B13 | 19.7
14 | B14 | 3.59
15 | B15 | 3.35
16 | B16 | 0.477
17 | B17 | 1.29
18 | B18 | 0.406
19 | B19 | 0.969
20 | B20 | 1.8
21 | B21 | 0.838
22 | B22 | 0.651
